The campaign covered roughly 48,000 compounds. About 13,000 (27%) showed an effect of 50% or more. The list shows a part of the results.
System: Wolbachia pipientis
Assay: Anti-Wolbachia Cell-Based Screen
Assay type: functional
Parameters: scale not given: in the data most compounds retested in dose-response had high values
Settings: 5 µM

Going from `Cc1occc1C(=O)N1CCCC2(CCN(CCN3CCCC3)C2=O)C1.O=C(O)C(F)(F)F` (stereo not drawn) to `Cn1cccc1C(=O)N1CCCC2(CCN(CCN3CCCC3)C2=O)C1.O=C(O)C(F)(F)F` (stereo not drawn), the “Percent Effect” value falls from -1.514% to -2.422%.

Compared with `Cc1occc1C(=O)N1CCC2(CCN(Cc3ccccn3)C2=O)C1.O=C(O)C(F)(F)F` (stereo not drawn), `Cc1occc1C(=O)N1CCCC2(CCN(c3ccccc3)C2=O)C1` (stereo not drawn) is lower in “Percent Effect” value: 103.9% for the first, 4.886% for the second.

Compared with `O=C(c1ccc(O)nc1)N1CCN(C(=O)c2ccc(F)c(F)c2)CC1`, `O=C(c1cccnc1)N1CCN2C(=O)N(Cc3ccc(F)cc3)C[C@H]2C1` is higher in “Percent Effect” value: -0.8885% for the first, 2.014% for the second.

Compared with `CCN1CCN(CCNC(=O)c2sc(C(C)C)nc2C)CC1`, `CCN1CCN(CCNC(=O)c2sc(C)nc2C)CC1` is lower in “Percent Effect” value: 114.4% for the first, 76.69% for the second.

Compared with `Cc1nc(C)c(C(=O)NCCNc2cc(N3CCCC3)ncn2)s1`, `Cc1nc(C)c(C(=O)NCCNC(=O)Cc2ccccc2)s1` is lower in “Percent Effect” value: 20.28% for the first, 4.586% for the second.

Compared with `Cc1nc(C(C)C)sc1CNC(=O)CCCN1CCCCC1`, `Cc1nc(C(C)C)sc1C(=O)NCCn1ccnc1` is higher in “Percent Effect” value: -2.668% for the first, 18.45% for the second.

First: CNC(=O)C1CCCCN1C(=O)c1csc(-c2ccccc2)n1 (stereo not drawn)
Second: CNC(=O)C1CCCCN1C(=O)c1n[nH]c(=O)c2ccccc12 (stereo not drawn)
The “Percent Effect” value of the first is lower: -0.9781% for the first, 98.92% for the second.

Going from `CC1CCCCN1C(=O)c1n[nH]c(=O)c2ccccc12` (stereo not drawn) to `O=C(c1n[nH]c(=O)c2ccccc12)N1CCCCC1c1ccn[nH]1` (stereo not drawn), the “Percent Effect” value falls from 115.2% to -2.968%.

Going from `O=C(NCCCN1CCCC1)c1n[nH]c(=O)c2ccccc12` to `CNC(=O)C1CCCCN1C(=O)c1cn(CCOC)c2ccccc12` (stereo not drawn), the “Percent Effect” value falls from 0.5839% to -5.579%.

Going from `Cn1ccc2cc(CC3COCCN(C(=O)c4cccnc4)C3)ccc21` (stereo not drawn) to `Cn1ccc2cc(CC3COCCN(C(=O)c4ccccn4)C3)ccc21` (stereo not drawn), the “Percent Effect” value rises from 69.9% to 118.8%.

Going from `COc1cccc(CCC2CCCN(C(=O)c3ccccn3)C2)c1` (stereo not drawn) to `CC1COCCN1C(=O)c1ccc(=O)n(CCOc2ccccc2)n1` (stereo not drawn), the “Percent Effect” value rises from -14.56% to -6.742%.

Going from `CN(C)CCN1CC(C(=O)NCc2ccc(C#N)cc2)CC1=O` (stereo not drawn) to `Cc1cnc(C(=O)N2CCCCC2c2ccc(CN(C)C)cc2)cn1` (stereo not drawn), the “Percent Effect” value rises from -12.86% to 6.216%.

First: COc1ccc(CC(C)(O)CNC(=O)NCc2cccs2)cc1 (stereo not drawn)
Second: COc1ccc(CNC(=O)Nc2cccnc2N2CCCC2)cc1O
The “Percent Effect” value of the first is lower: -12.02% for the first, 5.848% for the second.

Going from `Cc1nc2c(c(=O)n1C)CN(C(=O)C1CCCN(CC(N)=O)C1)C2` (stereo not drawn) to `Cc1sc(NC(=O)CN2CCCC(c3ncc[nH]3)C2)c(C)c1C` (stereo not drawn), the “Percent Effect” value rises from -6.994% to 13.59%.

Compared with `CN(CC(=O)NC(Cc1ccccc1)C1CCCC1)S(C)(=O)=O` (stereo not drawn), `CCNC(=O)[C@@H]1CCCN1[C@@H](C(=O)NC)c1ccccc1.Cl` is higher in “Percent Effect” value: 1.289% for the first, 1.454% for the second.

Going from `Cc1cc(N2CCC(C(=O)O)(n3ccc(C(C)(C)C)n3)CC2)nc(N)n1` to `Cc1nc(N2CCCC2C(=O)NC(C)(C)CO)nc2ccccc12` (stereo not drawn), the “Percent Effect” value rises from -17.81% to -14.27%.

Going from `Cc1cc(NC(=O)NCC(c2ccccc2)N2CCOCC2)n(C)n1` (stereo not drawn) to `Cc1cc(NC(=O)NCC(c2ccc(C)o2)N2CCOCC2)n(C)n1` (stereo not drawn), the “Percent Effect” value rises from 108.2% to 126.3%.

Going from `Cc1cc(NC(=O)NCCc2ccccc2)n(C)n1` to `Cc1cc(NC(=O)NCc2ccccc2OC(F)F)n(C)n1`, the “Percent Effect” value rises from -5.779% to 8.208%.

Compared with `Cc1cc(NC(=O)NCC(O)c2ccc(Cl)cc2Cl)n(C)n1` (stereo not drawn), `COc1c(CNC2CCc3cc(Cl)ccc32)c(C)nn1C` (stereo not drawn) is higher in “Percent Effect” value: 1.838% for the first, 202% for the second.

Going from `Cc1cnc(C(=O)NCC(c2ccc(C)o2)N2CCOCC2)cn1` (stereo not drawn) to `Cc1cnc(C(=O)N2CCOCC2C)cn1` (stereo not drawn), the “Percent Effect” value rises from -11.84% to 99.05%.

Going from `CCc1ccccc1OCCCN(C)C(=O)C1CCCN1C(N)=O` (stereo not drawn) to `CCOCCNC(=O)[C@@H]1CCCN1c1nccc(Nc2ccccc2)n1`, the “Percent Effect” value rises from -6.634% to 123.1%.

First: CCC(NC(=O)CC(F)(F)F)c1ccccc1OCC(=O)N1CCCC1 (stereo not drawn)
Second: CCOCC(=O)N1CCC2(CC1)COC(COCc1ccccn1)C2.O=C(O)C(F)(F)F (stereo not drawn)
The “Percent Effect” value of the first is higher: -4.718% for the first, -4.838% for the second.

First: CCCc1cc(C(=O)N(Cc2cccnc2)C[C@@H]2CCC(=O)N2)no1
Second: Cc1ccc(CCCC(=O)N2CC(=O)Nc3cccnc32)s1
The “Percent Effect” value of the first is lower: -10.16% for the first, -7.748% for the second.

First: O=C1CCC2(CCCN(C(=O)c3cccs3)C2)N1 (stereo not drawn)
Second: O=C1CCC2(CCCN(C(=O)c3cccnc3)CC2)N1 (stereo not drawn)
The “Percent Effect” value of the first is lower: -85.27% for the first, -2.669% for the second.

First: Cc1ncccc1C(=O)N1CCC2(CCc3ccccc3C(=O)N2)C1 (stereo not drawn)
Second: O=C1NC2(CCc3ccccc31)CCN(C(=O)c1cccnc1)C2 (stereo not drawn)
The “Percent Effect” value of the first is lower: 98.8% for the first, 113.1% for the second.

Going from `CC(C)CN1C[C@@H]2C(=O)NC3(CCN(C(=O)c4cccnc4)CC3)[C@@H]2C1` to `CN1CC(c2ccccc2)C2(CCN(C(=O)c3ccc[nH]3)CC2)C1=O` (stereo not drawn), the “Percent Effect” value falls from 1.9% to -2.349%.

Going from `O=C1NC2(CCc3ccccc31)CCN(C(=O)c1ccncc1)C2` (stereo not drawn) to `Cc1nccc(-c2ccccc2)c1C(=O)N1CCC2(CC(=O)NC2=O)C1` (stereo not drawn), the “Percent Effect” value falls from 94.99% to -6.27%.

First: Cc1nccc(-c2ccccc2)c1C(=O)N1CC[C@](C)(O)C(C)(C)C1
Second: CN1CC[C@]2(CN(C(=O)c3ccc[nH]3)C[C@H]2c2ccccc2)C1=O
The “Percent Effect” value of the first is higher: -0.4275% for the first, -8.445% for the second.

Compared with `CCC(C)(CC(=O)OC)NCc1noc(C)n1` (stereo not drawn), `CCC(CC)(CNC(=O)OC(C)(C)C)NC(=O)C1CCCO1` (stereo not drawn) is higher in “Percent Effect” value: -21.8% for the first, -2.751% for the second.

First: CC(C)c1nnc2n1CCN(C(=O)COc1ccc(C(N)=O)cc1)C2
Second: O=C(COc1ccc(Cl)cc1)Nc1cnc(N2CCOCC2)nc1
The “Percent Effect” value of the first is lower: -6.982% for the first, -3.73% for the second.

First: COCC1CC2(CCN(C(=O)C3CCSCC3)CC2)CO1 (stereo not drawn)
Second: CN(C)C(=O)CCC(=O)N1CCC2(CC1)COC2
The “Percent Effect” value of the first is higher: -14.44% for the first, -20.99% for the second.

Compared with `CCCC(Nc1c(C#N)c(=O)n(C)c(=O)n1C)c1ccc(F)cc1F` (stereo not drawn), `COc1c(CNC2CCc3cc(F)ccc32)c(C(C)C)nn1C` (stereo not drawn) is higher in “Percent Effect” value: -0.1424% for the first, 97.63% for the second.

First: C[C@@H]1CN(C(=O)c2ccc[nH]2)C[C@]12CCN(CCN1CCCC1)C2=O.O=C(O)C(F)(F)F
Second: COCCN1CC[C@]2(CN(C(=O)c3ccc[nH]3)C[C@H]2C)C1=O
The “Percent Effect” value of the first is higher: 108.3% for the first, 91.74% for the second.

Going from `O=C(O)C(F)(F)F.O=C(O)C(F)(F)F.O=C(O)C(F)(F)F.c1c[nH]c(CN2CCC3(CC2)COCCN(CCN2CCCC2)C3)c1` to `O=C(Nc1cnc(N2CCOCC2)nc1)c1ccc(C(F)(F)F)cc1`, the “Percent Effect” value rises from -16.15% to -14.92%.

Compared with `COc1c(CNC2CCc3c(Cl)cccc32)c(C)nn1C.Cl` (stereo not drawn), `COc1c(CNC2CCc3c(F)cccc32)c(C)nn1C.Cl` (stereo not drawn) is higher in “Percent Effect” value: -6.251% for the first, 125.6% for the second.

First: COc1c(CNC2CCc3cc(C)ccc32)c(C)nn1C (stereo not drawn)
Second: COc1c(CNC2CCc3ccccc32)c(C)nn1C (stereo not drawn)
The “Percent Effect” value of the first is higher: 196.3% for the first, 132.3% for the second.

Compared with `COc1c(CNC2CCOc3ccccc32)c(C(C)C)nn1C` (stereo not drawn), `COc1c(CNC2CCOc3ccccc32)c(C)nn1C` (stereo not drawn) is lower in “Percent Effect” value: -0.8821% for the first, -8.703% for the second.

First: Cn1ncnc1CNC1CCc2cc(Cl)ccc21 (stereo not drawn)
Second: Cc1nn(C)c(N(C)C)c1CNC1CCc2cc(F)ccc21.Cl (stereo not drawn)
The “Percent Effect” value of the first is lower: -6.658% for the first, 58.09% for the second.

First: COc1c(CNC2CCOc3c(Cl)cccc32)c(C)nn1C.Cl (stereo not drawn)
Second: COc1c(CNC2CCOc3c(F)cccc32)c(C)nn1C (stereo not drawn)
The “Percent Effect” value of the first is lower: -20.37% for the first, -5.109% for the second.

Going from `COc1c(CNC2CCCc3ccccc32)c(C(C)C)nn1C` (stereo not drawn) to `COc1c(CNC2CCCc3ccccc32)c(C)nn1C` (stereo not drawn), the “Percent Effect” value falls from -2.774% to -3.62%.

Going from `Cc1ccc2c(c1)CCC2NCc1c(C)nn(CCO)c1C.Cl` (stereo not drawn) to `Cc1nn(C)c(N(C)C)c1CNC1CCc2c(F)cccc21.Cl` (stereo not drawn), the “Percent Effect” value falls from 9.193% to -3.746%.

Compared with `COc1c(CNC2CCCOc3ccccc32)c(C)nn1C` (stereo not drawn), `Cc1nn(C)c(N(C)C)c1CNC1CCOc2c(F)cccc21` (stereo not drawn) is lower in “Percent Effect” value: -2.484% for the first, -12.9% for the second.

First: OC(COCc1ccccc1)CSc1nnc2ccccn12 (stereo not drawn)
Second: CN(Cc1ccccc1)CC(O)Cn1cnc2ccsc2c1=O (stereo not drawn)
The “Percent Effect” value of the first is lower: -5.176% for the first, -0.02665% for the second.

Compared with `CCn1cc(S(=O)(=O)NCC(OC)c2cccc(Cl)c2)cn1` (stereo not drawn), `COCCNS(=O)(=O)c1cccc2c1CN(C(=O)c1ccoc1)CC2` is lower in “Percent Effect” value: -3.186% for the first, -4.296% for the second.

First: Cc1nc(N2CCCC2C(=O)NCc2ccsc2)nc2ccccc12 (stereo not drawn)
Second: CCC(C)CNC(=O)[C@@H]1CCCN1c1nccc(Nc2ccccc2)n1 (stereo partly drawn)
The “Percent Effect” value of the first is lower: -0.4338% for the first, 83.24% for the second.

Compared with `Cn1cc(S(=O)(=O)N2CCCC(Cn3cncn3)C2)cn1` (stereo not drawn), `CCNC(=O)C1CCN(Cn2nc(-c3ccccc3)oc2=O)CC1` is higher in “Percent Effect” value: 7.015% for the first, 32.26% for the second.

Compared with `Cc1cc(C)nc(N2CCN(Cc3cc4n(n3)CCNC4)CC2)n1`, `COc1ccc(C)cc1NC(=O)Nc1cnc(N2CCN(C)CC2)nc1` is lower in “Percent Effect” value: 3.043% for the first, -7.75% for the second.

Compared with `CCNC(=O)C1CCN(Cn2nc(-c3ccc(F)cc3)oc2=O)CC1`, `NC(=O)C1CCN(Cn2nc(-c3ccc(F)cc3)oc2=O)CC1` is lower in “Percent Effect” value: 109.5% for the first, -1.438% for the second.

Going from `NC(=O)C1CCN(Cn2nc(-c3ccc(F)cc3)oc2=O)C1` (stereo not drawn) to `CN(C)C(=O)C1CCN(Cn2nc(-c3ccc(F)cc3)oc2=O)CC1`, the “Percent Effect” value rises from 1.615% to 103.8%.

First: CN(C)C(=O)C1CCN(Cn2ccc(-c3ccc(F)cc3)n2)CC1
Second: CC1COCCN1C(=O)c1ccc(=O)n(Cc2ccccc2)n1 (stereo not drawn)
The “Percent Effect” value of the first is higher: -0.7457% for the first, -2.389% for the second.

Going from `O=C(CCN1CCCCO1)NCCSc1cnn[nH]1` to `COCCn1nc(C(=O)N2CCOCC2C)ccc1=O` (stereo not drawn), the “Percent Effect” value rises from -10.06% to 3.322%.

Compared with `COc1ccc(C)cc1NC(=O)Nc1cnc(N2CCOCC2)nc1`, `COc1ccc(C)cc1NC(=O)Nc1cnc(N2CCCC2)nc1` is lower in “Percent Effect” value: 156.3% for the first, 135.2% for the second.

Going from `O=C(c1cnccn1)N1CCc2ncnc(C3CCOC3)c2CC1` (stereo not drawn) to `CC1COCCN1C(=O)c1cnccn1` (stereo not drawn), the “Percent Effect” value rises from -0.4646% to 93.18%.

Going from `O=C(Cc1cccs1)N1CCOCC1c1ccccc1` (stereo not drawn) to `Cc1cnc(C(=O)N2CCOCC2c2ccccc2)cn1` (stereo not drawn), the “Percent Effect” value rises from -1.023% to 87.18%.

Reference: ChEMBL document CHEMBL3988442, “University of Dundee, Small-Polar-MMV Screening Library” (2021)
